# High-throughput results from PubChem.
# MPTP block: blocks calcium-induced mitochondrial swelling; isolated mouse mitochondria, Ca2+ swelling absorbance, 30 min; inhibition, % at 10 µM; actives 1.4% (n = 360,000);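 active = inhibition of 50% or more, scaled per plate between neutral and stimulator controls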
# Beta apoptosis: beta cell apoptosis inhibition; INS-1E cytokine-induced death, ATP luminescence, 48 h; percent of positive-control rescue, neutral wells zero; protection from apoptosis, % (test concentration not listed); actives 0.8% (n = 300,000); AID 435005;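 active = Every replicate reaches about 75%, or at least half do and their mean reaches it too, limit read from the data; inconclusive = At least half of replicates reach the limit but their mean does not; inactive = Under half of replicates reach the limit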;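 also: higher means more ATP so stronger rescue from cytokine killing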
# Calb FLC: C. albicans growth modulation with fluconazole. growth inhibition, % (concentration not given with the values). C. albicans CaCi-2 (fluconazole-resistant clinical isolate) + fluconazole, Alamar Blue growth, 48 h. actives 0.57% (n = 300,000);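 active = growth inhibition above about 58% in most replicates, limit read from the data, passing the limit was not always enough; inconclusive = exactly half the replicates above a set limit; inactive = most replicates below a set limit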;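 also: all wells also contain fluconazole at 8 µg/ml as a sub-toxic cotreatment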
# SKKanGAS inh: inhibitors of SKKanGAS S. pyogenes growth in kanamycin (SK-promoter or general growth effect). actives 1.3% (n = 300,000). BacTiter-Glo, 6 h. AID 1662. inhibition, % at 7.5 µM;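 active = mean replicate score, as percent of positive control median, at least 50; inconclusive = mean below 50 but one replicate at or above 50; inactive = mean and every replicate below 50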;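 also: strain carries kanamycin resistance gene driven by streptokinase promoter and grows in 40 µg/ml kanamycin; loss of luminescence reflects streptokinase promoter inhibition or plain growth inhibition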
# CSC inhib: blocks cancer stem cells | cancer stem cell-like cells viability, luminescence | inhibition, % at 7.5 µM | actives 1.1% (n = 300,000) | AID 2717; in the data active = inhibition above about 75%; inconclusive = no clear call, values can overlap the other calls; tested in HMLE shEcad cells
# Mdm2-MdmX inh: human Mdm2/MdmX binding inhibition | O15151+Q00987 | SaOS-2 split-luciferase Mdm2/MdmX complementation, luminescence | inhibition, % at 8 µM | actives 3% (n = 330,000);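 active = inhibition of at least 50% at 8 µM in the primary screen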
# Mdm2 MdmX conf: confirmation of human Mdm2/MdmX interaction inhibitors. shares compounds with Mdm2-MdmX inh. Mdm2-MdmX binding, luminescent assay. inhibition, % at 8 µM. actives 55% (n = 10,000). AID 489028; in the data active = inhibition above about 40%
# Full FLuc ctr: inhibits full-length luciferase, flagging false Mdm2/MdmX hits. shares compounds with Mdm2-MdmX inh. SaOS-2 full-length luciferase counterscreen, luminescence. inhibition, % at 8 µM. actives 77% (n = 6,200);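 active = mean inhibition at 8 µM reaching about 37%, which flags the compound as non-specific, limit read from the data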;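 also: p53-null SaOS-2 cells with luciferase driven by a doxycycline-inducible promoter; compound on cells about two nights before reading with doxycycline added after day one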
# Numbers stand for hits; . = inactive; ? = inconclusive; / = not tested or not shown. The list is not random: actives were taken first. Their share in the collection is about 5.4%.
SMILES,MPTP block,Beta apoptosis,Calb FLC,SKKanGAS inh,CSC inhib,Mdm2-MdmX inh,Mdm2 MdmX conf,Full FLuc ctr
CCCCn1c(=N)n(CCOc2ccc(C)cc2)c2ccccc21,.,.,.,.,.,63.4,.,62.6
Cc1cc(C(=O)CSc2nnc3ccccn23)c(C)n1-c1ccccc1,.,.,.,.,.,81.6,85.9,.
COc1cccc(/C(O)=C/c2nc3ccc(C(=O)NCCc4cccc(C)c4)cc3[nH]c2=O)c1,.,.,.,.,.,64.7,.,/
O=C(COc1ccc(S(=O)(=O)N2CCCC2)cc1)N1CCN(c2ccccc2F)CC1,.,.,.,.,.,.,/,/
CCS(=O)(=O)c1ncc(Cl)c(C(=O)Nc2ccc(C)cc2)n1,.,.,.,.,119.0,86.6,78.0,57.4
CC(C)NC(=O)c1ccc(NC(=O)CC2SC(N3CCCCC3)=NC2=O)cc1 (configuration not stated),.,.,/,/,/,.,/,/
O=C(NC1CCSc2ccccc21)c1cccc(OC(F)F)c1 (configuration not stated),.,.,.,.,.,.,/,/
CCS(=O)(=O)c1nc2ccccc2n1Cc1ccccc1Cl,.,.,.,.,.,69,.,/
CCCCCc1nc2c(c(=O)c3ccccc3n2C)c(=O)n1Cc1ccc(OC)cc1,.,.,.,.,.,51,.,/
CCCCS(=O)(=O)/C=C\C1C2C=CC(C2)C1S(=O)(=O)CCCC (configuration not stated),.,.,.,.,.,.,/,/
N#CCCn1nc(-c2ccc(Cl)cc2)cc1Nc1ccccc1NC(=O)C(F)(F)F,.,.,.,.,.,.,/,/
C/C(=N\NC(=O)c1cc(C2CC2)nc2ccccc12)c1ccc(O)cc1O,.,95,101,.,.,75,78,38
COc1cccc(N2CCN(C(=O)C3CCN(S(=O)(=O)c4cccs4)CC3)CC2)c1,.,.,.,.,.,.,/,/
COc1ccccc1Oc1cn[nH]c1-c1ccc(O)cc1O,.,.,.,.,.,.,/,/
CN(C)C(=O)CCc1ccc2c3c([nH]c2c1)[C@]1(CCC2CCCC2)[C@@H](C(=O)N2CCOCC2)C[C@H](CC(=O)NCCC2=CCCCC2)C(=O)N1CC3,.,/,/,/,/,54.4,57.0,60.7
Cc1ccc(NCC(=O)N=Nc2c(O)[nH]c3ccc([N+](=O)[O-])cc23)cc1,/,.,.,.,.,.,/,/
CCOC(=O)c1cnc(-n2nc(C)cc2C)nc1N(CC)CC,.,.,.,?,.,.,/,/
CC1CCCCC12NC(=O)N(CC(=O)OCc1ccccc1F)C2=O (configuration not stated),.,.,/,/,/,.,/,/
Cc1c(Cc2ccc3c(c2)OCO3)sc(NC(=O)c2ccc3ccccc3c2)c1C(N)=O,.,.,.,.,.,80.5,.,/
COc1ccc(N2CC(NC(=O)c3cccc4ccccc34)CC2=O)cc1OC (configuration not stated),.,.,.,.,/,.,/,/
COc1ccc(C(=O)Nc2ccc(NC(=O)c3cccs3)cc2)cc1[N+](=O)[O-],.,.,.,.,.,.,/,/
O=C(NNC(=O)c1cccc2ccccc12)c1ccc(-c2ccccc2)cc1,.,.,.,.,.,.,/,/
CN1CCN(CCCNC(=O)c2cc3c(=O)n(C)c4ccccc4c3s2)CC1,.,.,.,.,.,54.2,.,/
CC(=O)c1ccc(NC(=O)CSc2nc(C3CC3)nc3ccccc23)cc1,.,.,.,.,.,64.1,.,/
Cc1ccc(-n2nnnc2SCC(=O)Nc2nc(-c3ccc(F)cc3)cs2)cc1C,.,.,.,.,.,65,.,47
SMILES,MPTP block,Beta apoptosis,Calb FLC,SKKanGAS inh,CSC inhib,Mdm2-MdmX inh,Mdm2 MdmX conf,Full FLuc ctr
COc1cccc(C(=O)Nc2nc(-c3ccc(S(=O)(=O)N4CCOCC4)cc3)cs2)c1,.,.,.,.,.,58,.,/
Cc1ccc(Nc2cc(C)nc(-c3ccccc3)n2)cc1,.,.,.,.,.,.,/,/
CCCn1c(NC(=O)c2ccc(F)cc2)nc2ccccc21,.,.,.,.,.,.,/,/
CCN(CC)c1ccc2c(C)cc(=O)oc2c1,.,.,/,/,.,.,/,/
CCc1cc(C(=O)N/N=C/c2ccc(O)cc2O)c2ccccc2n1,.,92.5,.,.,94.1,63.5,63.7,36.1
Cc1cc(Nc2ccccc2)n(-c2ccccc2)n1,.,.,.,.,.,.,/,/
